Bioassay records deposited in PubChem BioAssay by National Center for Advancing Translational Sciences (NCATS).
Only a selection was taken, and hits are over-represented in it overall.
Pf Dd2 growth: Plasmodium falciparum Dd2 growth inhibition; AID 1347417; Potency, µM (series often up to 28.9 µM), actives largely listed as inhibitors; P. falciparum Dd2 growth, SYBR Green, 72 h; 4.3% of 120,000 active; active = well fitted inhibition curve with a large enough effect; also: nearly all actives have a fitted effect of over 65% in size
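Infected erythrocytes (Dd2, 0.3% parasitemia, 2.5% hematocrit final) are added to compound in RPMI-1640/Albumax II medium, grown 72 h at 37C in low oxygen, then lysed with saponin/Triton-X containing SYBR Green and read by fluorescence.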
Of the large screens only hits and unclear results are named; the others gave an inactive call.

Cc1ccc(C(=O)N2CCC(N3C(=O)C(O)C34CCCCC4)CC2)cn1 (configuration not stated)	none
CC1(c2ccccc2)N(Cc2ccccc2C#N)C(=O)OC12CCN(C(=O)CN1CCOCC1)CC2 (configuration not stated)	none
COc1cc2c(cc1OC1CCCC1)NC(=O)C21CCN(c2nc(C)cc(C)n2)CC1	Pf Dd2 growth 11µM
COc1cc(NC(=O)NCCc2c(C)nn(C)c2C)cc(OC)c1OC	none
OCCc1cc(CC2(NCc3ccccc3F)COC2)no1	none
O=C1[C@@H]2C[C@@H](O)CN2C2(CN(Cc3ccc(F)c(F)c3)C2)C(=O)N1Cc1ccccc1F	none
CN(Cc1cn(-c2ccccc2)nn1)Cc1noc2c1CCCC2	none
O=C1[C@H]2CN(Cc3ccccc3F)C[C@H]2C(=O)N1CCc1ccccc1	none
Cc1ccc(-c2nc(CN3C(=O)CN=C(c4ccccc4Cl)c4cc(Cl)ccc43)c(C)o2)cc1	Pf Dd2 growth 11µM
O=C1CCCCC(C(=O)NC2CCCC2)N1 (configuration not stated)	none
Cc1c(Cl)ccc2sc(N3CCN(C(=O)CCS(=O)(=O)c4ccc(F)cc4)CC3)nc12	none
O=C(Cc1cccc(F)c1)NC1CCN(c2ccc(F)cc2)C1=O (configuration not stated)	none
CC(C)CC(=O)Nc1cccc(-c2nc3ccccc3[nH]2)c1	none
COc1cccc(-c2cc(-c3c(C)noc3C)cc3c2C(=O)N(C)C3=O)c1OC	none
COc1ccc(CN2CCCCC23Cc2ccccc2CN(C(=O)CCC(=O)O)C3)cc1 (configuration not stated)	none
COc1cccc(NC(=O)c2cc3c(N4CCSCC4)nc(C)cn3n2)c1	none
COc1cccc(-c2nc(N3CCOCC3)cc3c2CN(Cc2ccccc2)C3=O)c1OC	Pf Dd2 growth 11.2µM
Cc1noc(-c2cn(C3CCN(C(=O)COc4ccc(F)cc4)CC3)nn2)n1	none
Cc1ccc(-c2cc(-c3ccncc3)c3cncn3c2)cn1	none
CCC(CC)c1cc([C@H]2CN3CC[C@H]2C[C@@H]3CNC(=O)COc2ccccc2)nc(-c2ccncc2)n1	Pf Dd2 growth 0.45µM
CN(Cc1ccccn1)Cc1ccccc1C(F)(F)F	none
COCc1nc(CCNC(=O)c2cc(C)[nH]n2)no1	none
Cc1cc2nc(N(Cc3cccnc3)C(=O)c3ccc(Cl)s3)sc2cc1C	none
COc1ccc(NC(=O)C2Cc3ccccc3N2C(=O)c2ccccc2)c(OC)c1 (configuration not stated)	none
O=C(O)CCC(=O)N1CCCC2(Cc3ccccc3N(C(=O)c3ccc(Cl)cc3)C2)C1 (configuration not stated)	none
CCOc1ccc(NC(=O)CCNS(=O)(=O)c2cccc3nonc23)cc1	none
Cc1c[nH]c(C(=O)N2CCCC(CCc3cccc(C(F)(F)F)c3)C2)c1 (configuration not stated)	none
COc1ccc(CN2C=C(C(=O)OCc3noc(-c4ccc(C)c(C)c4)n3)C(C)=NS2(=O)=O)cc1	none
COc1ccc(-c2cc(-c3cccc(NC(C)=O)c3)cn3cncc23)cn1	Pf Dd2 growth 2µM
COc1cc2c(cc1OC1CCCC1)NC(=O)C21CCN(c2ncccn2)CC1	none
CCC(CC)c1cc([C@H]2CN3CC[C@H]2C[C@@H]3CNC(=O)c2ccc(N(C)C)cc2)nc(-c2ccncc2)n1	none
CCN(CC)c1cc2c(cc1F)c(=O)c(S(=O)(=O)c1ccc(OC)cc1)cn2Cc1ccccc1	Pf Dd2 growth 13µM
Cc1cc(C)c2c(CC(=O)N3CCN(c4cccc(Cl)c4)CC3)coc2c1	none
CCc1ccc2nc(N(CCN(CC)CC)C(=O)c3cccs3)sc2c1	none
Cn1cc(-c2ccncc2)cc1C(=O)NC1CCN(Cc2ccccc2)CC1	Pf Dd2 growth 5µM
CCOC(=O)c1cccc(NC(=O)CCCn2nc(C)c3c(C)n(-c4ccccc4)nc3c2=O)c1	none
COc1ccc2nc(N(Cc3cccnc3)C(=O)COc3ccccc3)sc2c1	none
COc1cccc(-c2cc3c(=O)n(CCNC(=O)c4ccc(C(C)(C)C)cc4)ccn3n2)c1	Pf Dd2 growth 1.12µM
O=C1Nc2ccccc2CN(Cc2ccc(C(F)(F)F)cc2)C12CCNCC2	Pf Dd2 growth 6.3µM
Cc1c(CN2CCC3(CCNCC3)C2)c(=O)n(-c2ccccc2)n1C	none
COc1cccc([S+](=O)([O-])N2CCn3cc(C(=O)Nc4ccc(Cl)cc4Cl)nc3C2)c1	none
COc1ccc(CCNC(=O)c2cc3c(N4CCCC4)nc(C)cn3n2)cc1OC	none
CCCS(=O)(=O)NC[C@H]1O[C@H](Cc2cc(COC)on2)CC[C@@H]1O	none
COC(=O)C(=O)N1CC[C@H]2NC(=O)N(c3cccc(OC)c3)C(=O)[C@H]21	none
COc1ccc(NC(=O)c2sc3nc4c(cc3c2N)CCCCCC4)cc1	none
COc1cc2nc(NCc3ccc(C)cc3)n3nc(-c4ccccc4)nc3c2cc1OC	Pf Dd2 growth 0.1µM
CCCS(=O)(=O)N1CCC(c2noc(-c3cccnc3)n2)C1 (configuration not stated)	none
O=C(NCCCc1ccccc1)C1(CCO)CCN(c2ncccn2)C1 (configuration not stated)	none
CCC(C)NC(=O)CSc1nc2c(sc3ccccc32)c(=O)n1CCc1ccc(OC)c(OC)c1 (configuration not stated)	none
Cc1ccccc1-n1c(/C=C/c2c(C)[nH]c3ccccc23)nc2ccccc2c1=O	Pf Dd2 growth 3.2µM
COCCn1cc(CN2CCN(c3ccccn3)CC2)ccc1=O	none
CCC1CCc2c(sc(NC(=O)C3c4ccccc4Oc4ccccc43)c2C(=O)OC)C1 (configuration not stated)	Pf Dd2 growth 13µM
CCOc1ccc(NC(=O)CSc2nc3c(oc4ccccc43)c(=O)n2CCOC)cc1	none
O=C(c1nc(-c2cc(Cl)cc(Cl)c2)c2ccccn12)N1CCN(c2ncccn2)CC1	none
Cc1cc(C)cc(NC(=O)Cn2c(=O)n(CCC(C)C)c(=O)c3cccnc32)c1	none
CN(Cc1cnc2ccccc2n1)Cc1cn[nH]c1-c1ccc(F)cc1	none
CC(CCc1ccccc1)NC(=O)Cn1c(=O)nc(-c2ccccc2)c2ccccc21 (configuration not stated)	none
CCc1ccccc1NC(=O)Nc1cccc(-c2ccc(N3CCOCC3)nn2)c1	none
O=C1NC2(CCN(C(=O)c3ccc(Cl)cc3)C2)Oc2ccccc21 (configuration not stated)	none
Cc1cc(OCC(O)CN2CCN(c3cccc(Cl)c3)CC2)ccc1Cl (configuration not stated)	none
COc1cc2c(cc1OCc1ccccc1)NC(=O)C21CCN(C(C)=O)CC1	none
O=C(c1ccc2nc[nH]c2c1)N1CCC(CO)(CCCc2ccccc2)CC1	none
FC(F)(F)c1cc(Nc2cnc3ccc(N4CCOCC4)nn23)ccc1Cl	none
CCc1noc(-c2cn(C3CCN(C(=O)Cc4cccc(C)c4)CC3)nn2)n1	none
COc1cccc(-c2cc3c(=O)n(CCNC(=O)c4cc5ccccc5[nH]4)ccn3n2)c1	none
O=C1NCCCCCN(S(=O)(=O)c2cccs2)[C@H]2CCCC[C@@H]12	none
Cc1ccc(Cl)cc1N1CCN(C(=O)CN2C(=O)CSc3c2c(C)nn3-c2ccccc2)CC1	none
O=C(c1ccc(Cl)cc1)N1CC2(CCCN2Cc2cccnc2)Cc2ccccc21 (configuration not stated)	Pf Dd2 growth 10µM
CC(=O)Nc1ccc(C2(C(=O)NCc3ccc4c(c3)OCO4)CCC2)cc1	none
c1cncc(-c2cc(-c3ccc4cn[nH]c4c3)cn3cncc23)c1	none
CCCc1nc(C(=O)N(C)Cc2cnn(-c3ccccc3C)c2)cs1	none
CCOc1ccccc1CN1CCc2nc(N(C)C)[nH]c(=O)c2CC1	none
O=C(c1ccc(=O)[nH]c1)N1CCCC(CCc2cccc(C(F)(F)F)c2)C1 (configuration not stated)	none
O=C(NCCOc1ccccc1)c1cnc2n1CCN(Cc1ccc3[nH]ccc3c1)CC2	Pf Dd2 growth 13µM
